Measured values taken from PubChem BioAssay AID1777 (Sanford-Burnham Center for Chemical Genomics, 2009).
The whole screen tested about 280,000 compounds, of which about 50 (0.02%) were called active. No stated cut-off is given here; in the data, active means activation above about 50% (passing the limit was not always enough); inactive means the rest. This excerpt belongs to a sample that is enriched for actives. Entries with a potency or affinity are not part of this list.

These compounds were tested against Kappa-type opioid receptor (Homo sapiens) (UniProt P41145) (assay: KOR agonists, beta-arrestin recruitment, primary screen, cell-based, luminescence, uHTS (AID 1777)). Conditions: at 10 µM, hits give high values.
Sequence of Kappa-type opioid receptor (Homo sapiens) (P41145 whole entry, looked up): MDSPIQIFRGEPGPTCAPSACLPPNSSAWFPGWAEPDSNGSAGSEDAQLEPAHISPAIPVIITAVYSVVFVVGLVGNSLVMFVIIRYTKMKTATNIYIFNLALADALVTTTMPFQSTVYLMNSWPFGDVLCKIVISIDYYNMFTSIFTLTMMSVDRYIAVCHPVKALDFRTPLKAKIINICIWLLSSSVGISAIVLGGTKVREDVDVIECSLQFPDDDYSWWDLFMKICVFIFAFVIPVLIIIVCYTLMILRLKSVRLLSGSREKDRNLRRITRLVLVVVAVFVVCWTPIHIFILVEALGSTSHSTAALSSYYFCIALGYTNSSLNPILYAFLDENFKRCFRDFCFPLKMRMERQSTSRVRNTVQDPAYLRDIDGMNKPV
In the case of `COc1ccc(C(CNC(=O)Cc2ccc(Cl)c(Cl)c2)N2CCCCC2)cc1` (stereo not given), the activation is reported as -2.4% (inactive). `COc1ccc(C(CNC(=O)Cc2ccc(Cl)c(Cl)c2)N(C)C)cc1` (stereo not given) was tested, and the activation was -2.4% (inactive). In the case of `COC(=O)N1CCN(C(=O)Cc2ccc(Cl)c(Cl)c2)C(CN2CCCC2)C1` (stereo not given), the activation is reported as 91.3% (active). In the case of `CCN1C(=O)N(CC)C(=O)C2(Cc3ccccc3N3CCN(c4ccccc4)CC32)C1=O` (stereo not given), the activation is reported as 2.7% (inactive). `COc1ccc2nc(/N=C/c3c(O)n(-c4cccc(Cl)c4)c(=O)[nH]c3=O)sc2c1` was tested, and the activation was 2.9% (inactive).
